Assay results reported in PubChem BioAssay (NCI).
Compounds without any hit were thinned out: in the full panel of roughly 83,000, 20% have a hit.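 Method: cells in 96-well plates; compound added at one concentration; 48 h incubation; percent growth measured; values under 10 scored active.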 Active and inactive are the calls of the source.

Legend:
Assay in all cases: NCI-60 one-dose screen, 48 h (100 = growth as untreated, 0 = no growth, -100 = all killed)
Settings in all cases: 10 µM unless noted
DU-145 prostate = tested on: DU-145 prostate
K-562 leukemia = tested on: K-562 leukemia
MALME-3M melanoma = tested on: MALME-3M melanoma
MDA-MB-231 breast = tested on: MDA-MB-231 breast
RXF 393 renal = tested on: RXF 393 renal
SF-268 CNS = tested on: SF-268 CNS
SF-295 CNS = tested on: SF-295 CNS
SF-539 CNS = tested on: SF-539 CNS
UACC-257 melanoma = tested on: UACC-257 melanoma
M14 melanoma = tested on: M14 melanoma
HCT-15 colon = tested on: HCT-15 colon
HT29 colon = tested on: HT29 colon
SNB-75 CNS = tested on: SNB-75 CNS
SNB-19 CNS = tested on: SNB-19 CNS
U251 CNS = tested on: U251 CNS
PC-3 prostate = tested on: PC-3 prostate
SK-MEL-5 melanoma = tested on: SK-MEL-5 melanoma
UACC-62 melanoma = tested on: UACC-62 melanoma
LOX IMVI melanoma = tested on: LOX IMVI melanoma
SK-MEL-28 melanoma = tested on: SK-MEL-28 melanoma

Measured: growth

CCOC(=O)c1c(C)nc2c(c1N)CC(=O)N2Cc1cc(OC)c(OC)c(OC)c1
inactive: DU-145 prostate 80.6% | K-562 leukemia 14.6% | MALME-3M melanoma 45% | MDA-MB-231 breast 55.3% | RXF 393 renal 73.2% | SF-268 CNS 69.5% | SF-295 CNS 39.5% | SF-539 CNS 66.2% | UACC-257 melanoma 53% | M14 melanoma 28.1% | HCT-15 colon 28.5% | SNB-75 CNS 53.9% | SNB-19 CNS 66.1% | U251 CNS 38.3% | PC-3 prostate 52.4% | SK-MEL-5 melanoma 23% | UACC-62 melanoma 51% | LOX IMVI melanoma 48.5% | SK-MEL-28 melanoma 73.6%
active: HT29 colon 8.37%

CC[C@@H](c1ccc2cc(OC)ccc2c1)C(C)(C)C(=O)F
inactive: DU-145 prostate 104% | K-562 leukemia 104% | MALME-3M melanoma 97.1% | MDA-MB-231 breast 106% | RXF 393 renal 98.6% | SF-268 CNS 113% | SF-295 CNS 98.7% | SF-539 CNS 103% | M14 melanoma 99.2% | HCT-15 colon 104% | HT29 colon 118% | SNB-75 CNS 106% | SNB-19 CNS 91.9% | U251 CNS 98.8% | PC-3 prostate 101% | SK-MEL-5 melanoma 106% | UACC-62 melanoma 103% | LOX IMVI melanoma 91.4% | SK-MEL-28 melanoma 106%
active: UACC-257 melanoma -0.544%

CC(/C=C1\SC(=S)N(CC(=O)NC(Cc2c[nH]c3ccccc23)C(=O)O)C1=O)=C\c1ccccc1 (stereo not given)
inactive: DU-145 prostate 112% | K-562 leukemia 107% | MALME-3M melanoma 107% | MDA-MB-231 breast 104% | RXF 393 renal 106% | SF-268 CNS 92.8% | SF-295 CNS 104% | SF-539 CNS 104% | UACC-257 melanoma 100% | M14 melanoma 103% | HCT-15 colon 103% | HT29 colon 110% | SNB-75 CNS 87.2% | SNB-19 CNS 98.8% | U251 CNS 105% | PC-3 prostate 97.6% | SK-MEL-5 melanoma 96.4% | UACC-62 melanoma 88.3% | LOX IMVI melanoma 92.9% | SK-MEL-28 melanoma 105%

C[C@@H](CO)[C@@H]1CC[C@]2(C(=O)N3CCN(C)CC3)CC[C@]3(C)[C@H](CC[C@@H]4[C@@]5(C)CC[C@H](O)C(C)(C)[C@@H]5CC[C@]43C)[C@@H]12
inactive: DU-145 prostate 67.7% | MALME-3M melanoma 105% | MDA-MB-231 breast 82.8% | RXF 393 renal 81.5% | SF-268 CNS 56.7% | SF-295 CNS 90.4% | SF-539 CNS 86.1% | UACC-257 melanoma 98% | M14 melanoma 101% | HCT-15 colon 44.3% | HT29 colon 17.6% | SNB-75 CNS 91.4% | SNB-19 CNS 68.7% | U251 CNS 24.1% | PC-3 prostate 64.1% | SK-MEL-5 melanoma 82.9% | UACC-62 melanoma 78.3% | LOX IMVI melanoma 38.7% | SK-MEL-28 melanoma 106%
active: K-562 leukemia 4.66%

COc1ccc(-c2cc(C(=O)N3N=C(c4ccc(N)cc4)CC3c3ccccc3)c3ccccc3n2)cc1 (stereo not given)
active: SF-295 CNS 6.86% | SNB-75 CNS -1.79%
inactive: DU-145 prostate 21.8% | K-562 leukemia 19.8% | MALME-3M melanoma 54.6% | MDA-MB-231 breast 62.9% | RXF 393 renal 51.1% | SF-268 CNS 51.5% | SF-539 CNS 13.4% | UACC-257 melanoma 47.2% | M14 melanoma 17.2% | HCT-15 colon 24.6% | HT29 colon 10.3% | SNB-19 CNS 47.8% | U251 CNS 36.9% | PC-3 prostate 32.5% | SK-MEL-5 melanoma 36.2% | UACC-62 melanoma 40.3% | LOX IMVI melanoma 39.7% | SK-MEL-28 melanoma 53.1%

O=C(/C=C/C12c3ccccc3C(c3ccccc31)C1C(=O)NC(=O)C12)c1ccc(F)cc1 (stereo not given)
inactive: DU-145 prostate 22.2% | MALME-3M melanoma 20.2% | MDA-MB-231 breast 11.9% | SF-268 CNS 31.3% | SF-295 CNS 11.5% | UACC-257 melanoma 27.3% | M14 melanoma 10.2% | SNB-19 CNS 10.6% | SK-MEL-5 melanoma 10.8%
active: K-562 leukemia 6.1% | RXF 393 renal -35.4% | SF-539 CNS 6.05% | HCT-15 colon -10.6% | HT29 colon -3.81% | SNB-75 CNS 7.89% | U251 CNS -44.4% | PC-3 prostate 8.91% | UACC-62 melanoma -55.6% | LOX IMVI melanoma -53.9% | SK-MEL-28 melanoma 6.45%

COc1ccc(OC)c(-c2cn3nc(-c4c[nH]c5ccc(Br)cc45)sc3n2)c1
inactive: DU-145 prostate 29.3% | MALME-3M melanoma 52.2% | RXF 393 renal 67.8% | SF-268 CNS 18.3% | SF-295 CNS 54.1% | UACC-257 melanoma 84.9% | M14 melanoma 12.7% | HCT-15 colon 24.6% | HT29 colon 10% | SNB-75 CNS 45% | SNB-19 CNS 75.4% | U251 CNS 36.9% | PC-3 prostate 40.9% | SK-MEL-5 melanoma 75.3% | UACC-62 melanoma 50.1% | SK-MEL-28 melanoma 59.5%
active: K-562 leukemia 5.98% | MDA-MB-231 breast 9.49% | SF-539 CNS -12.8% | LOX IMVI melanoma -50.5%

COc1cc(Nc2c3ccc(Cl)cc3nc3ccc(OC)cc23)c2ncccc2c1
inactive: DU-145 prostate 39.4% | K-562 leukemia 53.2% | MALME-3M melanoma 32.1% | MDA-MB-231 breast 34% | RXF 393 renal 45.5% | SF-268 CNS 43.3% | SF-295 CNS 46.2% | SF-539 CNS 45% | UACC-257 melanoma 59.6% | M14 melanoma 49.5% | HCT-15 colon 23.8% | HT29 colon 38.1% | SNB-75 CNS 70.1% | SNB-19 CNS 66.6% | U251 CNS 31.5% | PC-3 prostate 38% | SK-MEL-5 melanoma 33% | UACC-62 melanoma 36.4% | LOX IMVI melanoma 29.3% | SK-MEL-28 melanoma 50%
